LASV entry inh – qHTS for Inhibitors of binding or entry into cells for Lassa Virus. Potency, µM (doses to about 37.9 µM), inactives show top-dose activity change, negative = inhibition, actives largely listed as inhibitors. 300,000 compounds, 1.2% hits. Lassa virus pseudotype entry inhibition, cell reporter; calls by dose curve; tested in HEK293 cells; note: potency is the fitted concentration of half-maximal effect; % is set by controls: 0 for no effect and ±100 for the full control effect; nearly all actives have a fitted effect of over 50% in size
Shiga inhibitor – A qHTS for Small Molecule Inhibitors of Shiga Toxin; inhibition, % at 38.7 µM; 290,000 compounds, 9.2% hits; Vero cells, Shiga toxin protein synthesis inhibition reporter; in the data active = inhibition mostly above about 28%, no sharp cut-off; inactive = mostly below about 43%; note: 0% is about no effect
Cycloheximide cs – Cycloheximide Counterscreen for Small Molecule Inhibitors of Shiga Toxin. 300,000 compounds, 12% hits. AID 2314, 2010. max response, %. cell reporter, cycloheximide protein synthesis inhibition counterscreen; in the data active = max response mostly above about 13%, no sharp cut-off; inactive = mostly below about 14%; note: read at 38.3 µM for the half of the compounds with a filed dose; 0% is about no effect
AMA1 RON2 block – qHTS for Inhibitors of AMA1-RON; Towards Development of Antimalarial Drug Lead: Primary Screen; 360,000 compounds, 0.2% hits; AlphaScreen AMA1-biotinylated RON2 peptide binding; Potency, µM (series often up to 58.2 µM), inactives show at the highest dose activity change, negative = inhibition, usual class: inhibitors; active = well fitted inhibition curve with a large enough effect; inconclusive = small, poorly fitted or top-dose-only effect; inactive = no such curve, though single readings can be large or run the other way;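 note: potency is the fitted concentration of half-maximal effect; 0% = vehicle wells and -100% = peptide control; nearly all actives have a fitted effect of over 45% in size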
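AMA1 (3D7) with his tag at 25 nM final met compounds first, then biotinylated RON2 peptide at 25 nM; detection used donor plus acceptor beads, 10 µg/mL apiece, read by AlphaScreen after 30 min at room temperature.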
MARV entry inh – qHTS for inhibitors of binding or entry into cells for Marburg Virus; Marburg virus pseudotyped entry inhibition, cell reporter; Potency, µM (highest dose often 37.8 µM), for inactives: at the top dose activity change, negative = inhibition, most hits filed as inhibitors; 300,000 compounds, 1.8% hits; calls by dose curve; tested in HEK293 cells; note: potency is the fitted concentration of half-maximal effect; % is set by controls: 0 for no effect and ±100 for the full control effect
* marks the source's active call; other numbers are inactive results; ? = inconclusive; · = not tested or not shown; [ ] = remark or other dose. This excerpt belongs to a sample that is enriched for hits.

SMILES	LASV entry inh	Shiga inhibitor	Cycloheximide cs	AMA1 RON2 block	MARV entry inh
O=C(Nc1ccc(F)cc1Cl)C1Cc2ccccc2N1C(=O)c1ccccc1 (stereo not given)	0%[46.1 µM]	·	·	·	·
CCC(C)(C)C1CCc2c(sc(NC(=O)c3cccs3)c2C(N)=O)C1 (stereo not given)	12%	-16	-1	-30%	7%
CSc1ccc(NC(=O)Nc2ccccc2C(N)=O)cc1	·	74*	67*	0%	·
COc1ccc(S(=O)(=O)N(C)CC(=O)Nc2ccc3c(c2)OCCO3)cc1	14%	·	·	-8%	?
O=C(CCCCn1c(=O)[nH]c2ccccc2c1=O)N1CCN(c2cccc(C(F)(F)F)c2)CC1	16µM*	22	-4	-19%	9.2µM*
CCOC(=O)c1cc(C)n(CC2CCC(C(=O)Nc3ccc(OC)cc3)CC2)c1C (stereo not given)	-13%[46.1 µM]	·	·	·	·
O=S(=O)(c1ccccc1)N1CCNCC1	-2%	·	·	1%	-12%
N#Cc1nc(COc2cccc(Cl)c2)oc1NCc1ccco1	·	65	50*	-15%	·
CC(=O)Nc1nc(-c2cccs2)cs1	-19%	40	23*	21%	28%
CCOc1ccccc1NC(=O)Cn1c(=O)n(Cc2cccs2)c(=O)c2cccnc21	·	·	·	·	1%[46.1 µM]
O=C(NCC(c1cccs1)S(=O)(=O)c1cccs1)c1ccccc1 (stereo not given)	-7%[46.1 µM]	·	·	·	·
Cc1cc(C)n2c(Nc3ccc4c(c3)OCCO4)c(-c3ccc(Cl)cc3)nc2n1	-21%[46.1 µM]	·	·	·	16%[46.1 µM]
O=C(Nc1ncccc1O)c1ccc(OCC2CCCO2)cc1 (stereo not given)	·	52*	35*	51%	·
CCOC(=O)C1CCN(C2=NC(=O)/C(=C/c3ccc(Cl)cc3)S2)CC1	-11%[46.1 µM]	-6	-7	-4%	-8%[46.1 µM]
COC(=O)c1ccccc1S(=O)(=O)N1CCC(C(=O)NCc2ccco2)CC1	·	·	·	-4%	·
C(=C\c1nnc2c3ccccc3ncn12)/c1ccccc1	?	61*	51*	-12%[2.32 µM]	?
COc1ccc(NC(=O)Cn2nnc(-c3ccccc3NC(=O)c3ccco3)n2)cc1	?	-9	-4	1%	11µM*
ClCCN(CCCl)c1ccc(C=NNc2ncccn2)cc1	?	·	·	32%	?
N#CCCCCn1ccc(NC(=O)c2ccc(Cl)cc2O)n1	-15%	·	·	-10%	-17%
Cc1ccc(NC(=O)CN(Cc2ccco2)Cc2ccccc2O)cc1C	?	59*	26*	1%	?
CN(C)c1ccc(C(CNS(=O)(=O)c2ccc3ccccc3c2)c2c[nH]c3ccccc23)cc1 (stereo not given)	1%	27	23*	?	6%
CCC1CCCCN1C(=O)CSc1nc(-c2ccc(OC)cc2)cc(C(F)(F)F)n1 (stereo not given)	3%[46.1 µM]	·	·	·	-18%[46.1 µM]
CCN(CC(=O)NCc1ccc(Cl)cc1)C(=O)c1ccc(S(=O)(=O)NCc2ccco2)cc1	2%	67*	59*	24%	-13%
C=CCOc1cccc(C2/C(=C(\O)c3ccc4c(c3)OCCO4)C(=O)C(=O)N2Cc2cccnc2)c1 (stereo not given)	3%[46.1 µM]	19	-2	-1%	5%[46.1 µM]
CC1CCN(c2nc(N(C)c3ccccc3)nc(N)c2[N+](=O)[O-])CC1	15%	27	11*	?	-2%[14.2 µM]
SMILES	LASV entry inh	Shiga inhibitor	Cycloheximide cs	AMA1 RON2 block	MARV entry inh
CC1Cc2cc(/C(O)=C3\C(=O)C(=O)N(CCN(C)C)C3c3ccccc3F)ccc2O1 (stereo not given)	1%	77*	18*	9%	1%
COc1ccc(OCCCn2c(=O)oc3ccccc32)cc1	22%	-6	19*	23%	8%
O=C(OCC(=O)c1cccs1)c1ccccc1	?	51	31*	-4%	4%
N/C(=N\OC(=O)c1ccccc1Cl)c1ccccn1	2.1µM*	-11	2	30%	?
CCn1nccc1C(=O)Nc1ccc(Cl)cc1Cl	10%	40*	23*	-7%	25%
C=CCNC(=S)N/N=C(\C)c1ccc(OC)cc1	?	-1	7	-12%	-3%[46.1 µM]
O=C(c1ncn(Cc2ccccc2)c1C(=O)N1CCc2ccccc2C1)N1CCc2ccccc2C1	·	·	·	16%	·
COCc1[nH]nc2c1[C@@H](c1ccnc3ccccc13)C(C#N)=C(N)O2	·	·	·	·	-15%
NC(=O)Cc1nc(-c2ccccc2)cs1	5%	-2	6	12%[2.32 µM]	?
c1ccc2[nH]c(-c3ccc4c(c3)OCO4)nc2c1	?	·	·	-14%	?
CCOc1cnc(-c2c(-c3c(Cl)cccc3Cl)noc2C)o1	?	4	-4	-16%	?
Cc1cccc(-n2nnc(C(=O)Nc3ccc(F)cc3)c2N)c1	?	79*	51*	-5%	-19%[46.1 µM]
CN(C)c1ccc2c(c1)OC(N)=C(C#N)C2c1cccc(F)c1 (stereo not given)	?	-5	-4	-3%	2.1µM*
COc1ccc(C2(O)CCN(C(=O)NC3CCCCC3)CC2)cc1	-6%	24	13	31%	3.7µM*
O=C(Nc1cc(C(F)(F)F)ccc1O)Nc1cc(C(F)(F)F)ccc1O	·	-4	2	·	·
O=C(Nc1cccc(NC(=O)c2cccnc2)c1)c1cccnc1	22%	-3	-4	6%	-2%
Clc1cccc(Cl)c1Cn1ccc(C2CC2)n1	25%	64*	41*	2%	15%[46.1 µM]
C/C(CC(=O)Nc1cc(C)ccn1)=N\NC(=O)c1ccccc1C	·	51*	26*	61%	?
NC(=O)c1c(NC(=O)CN2CCOCC2)sc2c1CCC2	-7%	-6	7	15%	31%
Cn1ccc(NC(=O)Nc2cccc([N+](=O)[O-])c2)n1	7%	39*	23*	-13%	17%[46.1 µM]
COc1ccc(CCNC(=O)C2CCC(=O)N2CCc2ccccc2)cc1OC (stereo not given)	·	125*	26*	4%	·
O=C(N[C@H]1CP(=O)(Oc2ccccc2)O[C@H](COCc2ccccc2)[C@H]1O)C(Cl)(Cl)Cl (stereo not given in full)	·	-2	25*	-2%	·
COCCCn1c(-c2ccccc2)nc2ccccc2c1=O	9%	21	-5	0%	13%
CCC1(C)Cc2c(sc3nc(NN)n(C)c(=O)c23)CO1 (stereo not given)	?	-9	0	-7%	-28%
Cc1ccc2c(c1)/C(=C/c1ccccc1C)C(=O)N2	?	4	-2	14%	11µM*
O=C(Oc1ccccc1OC(=O)N1CCOCC1)N1CCOCC1	3%	7	-3	41%	10%[46.1 µM]
Cc1ccc(-c2nc(-c3ccncc3)no2)cc1	?	72*	52*	2%	?
COc1ccc(CCN2C(=O)c3[nH]nc(-c4ccccc4O)c3C2c2ccccc2)cc1OC (stereo not given)	18µM*	57	-3	24%	?
CN(C)C(CNC(=O)c1cc(-c2ccco2)nc2ccccc12)c1ccccc1 (stereo not given)	5%[46.1 µM]	·	·	?	1%[46.1 µM]

Screening data as filed in PubChem BioAssay.
